According to PubChem BioAssay (EPA / NIEHS):
Activity calls are given as the source filed them. Rule for the calls: active = hit-call score of the fitted dose curve at least 0.9, where 1 is the maximum; inactive = score below 0.9.

Key:
[1] = read-out: Interleukin-1 alpha (IL1a), IL1A (gene 3552); experiment: BSK_KF3CT_IL1a: BioMAP Diversity Plus: KF3CT Assay for Interleukin-1 alpha (IL1a) Biomarker Activity (AID 2283070); conditions: primary human keratinocytes with fibroblasts; actives raise or lower the signal
Procedure, shortened: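 Primary human keratinocyte plus foreskin fibroblast co-culture, dosed and measured at 24 h in 96-well plates. IL-1a level quantified by ELISA; bidirectional fit relative to DMSO.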

[2] = read-out: Transforming growth factor beta 1 (TGFb1), TGFB1 (gene 7040); experiment: BSK_KF3CT_TGFb1: BioMAP Diversity Plus: KF3CT Assay for Transforming growth factor beta 1 (TGFb1) Biomarker Activity (AID 2283072); conditions: primary human keratinocytes with fibroblasts; actives raise or lower the signal
Procedure, shortened: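 Human keratinocyte/foreskin fibroblast co-culture; TGF-b1 measured by ELISA 24 h after dosing, fitted bidirectionally versus DMSO. Cytotoxicity checked in parallel cultures by total protein (SRB staining, 560 nm).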

[3] = read-out: C-C motif chemokine 2 (Homo sapiens) (UniProt P13500); experiment: BSK_KF3CT_MCP1: BioMAP Diversity Plus: KF3CT Assay for Monocyte Chemoattractant Protein 1 (MCP1/CCL2) Biomarker Activity (AID 2283073); conditions: primary human keratinocytes with fibroblasts; actives raise or lower the signal
Procedure, shortened: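 Biomarker MCP-1 is measured by ELISA in primary human keratinocytes co-cultured with foreskin fibroblasts, 24 h after chemical treatment; DMSO serves as the negative control and activity baseline.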

[4] = read-out: Matrix Metallopeptidase 9 (MMP9), MMP9 (gene 4318); experiment: BSK_KF3CT_MMP9: BioMAP Diversity Plus: KF3CT Assay for Matrix Metallopeptidase 9 (MMP9) Biomarker Activity (AID 2283074); conditions: primary human keratinocytes with fibroblasts; actives raise or lower the signal
Procedure, shortened: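 Human keratinocyte and foreskin fibroblast co-culture exposed to chemicals for 24 h; MMP9 biomarker measured by ELISA, bidirectional fitting relative to DMSO; cytotoxicity tracked by SRB total protein staining in parallel cultures.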

[5] = read-out: urokinase plasminogen activator (uPA), PLAU (gene 5328); experiment: BSK_KF3CT_uPA: BioMAP Diversity Plus: KF3CT Assay for urokinase plasminogen activator (uPA) Biomarker Activity (AID 2283075); conditions: primary human keratinocytes with fibroblasts; actives raise or lower the signal
Procedure, shortened: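 Primary human keratinocyte/foreskin fibroblast co-culture exposed to chemical; uPA measured by ELISA at 24 h. Bidirectional fit versus DMSO, with parallel SRB total-protein staining for cytotoxicity.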

CD40, CD40 (gene 958) [6] = experiment: BSK_LPS_CD40: BioMAP Diversity Plus: LPS Assay for CD40 Biomarker Activity (AID 2283076); conditions: primary human HUVEC with PBMC; actives raise or lower the signal
Procedure, shortened: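 Using a multiplexed primary human co-culture (umbilical vein endothelium plus PBMC), CD40 was read by ELISA 24 h after dosing, with cytotoxicity tracked by sulforhodamine B staining of parallel cultures and activity fitted bidirectionally versus DMSO.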

[7] = read-out: E-selectin (Homo sapiens) (UniProt P16581); experiment: BSK_LPS_Eselectin: BioMAP Diversity Plus: LPS Assay for Eselectin Biomarker Activity (AID 2283077); conditions: primary human HUVEC with PBMC; actives raise or lower the signal
Procedure, shortened: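 Dose chemical onto LPS-driven HUVEC/PBMC co-culture; after 24 h, run ELISA for E-selectin; fit up- and down-going responses relative to DMSO control.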

[8] = read-out: Interleukin-8 (IL8), CXCL8 (gene 3576); experiment: BSK_LPS_IL8: BioMAP Diversity Plus: LPS Assay for Interleukin-8 (IL8) Biomarker Activity (AID 2283078); conditions: primary human HUVEC with PBMC; actives raise or lower the signal
Procedure, shortened: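 In this LPS system, chemical-treated human umbilical vein endothelium/PBMC co-cultures were harvested at 24 h for IL-8 ELISA.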

[9] = BSK_LPS_SRB: Viability Assessment in the BioMAP Diversity Plus: LPS Assay (AID 2283079); conditions: primary human HUVEC with PBMC;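 note: total protein by sulforhodamine B absorbance as a cytotoxicity measure; measured one day after compound addition; fitted in both directions against DMSO so loss or gain of signal counts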
Procedure, shortened: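 Cytotoxicity endpoint in human endothelial–PBMC co-culture: 24 h exposure, then SRB (0.1%) staining, 560 nm read.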

[10] = read-out: Interleukin-1 alpha (IL1a), IL1A (gene 3552); experiment: BSK_LPS_IL1a: BioMAP Diversity Plus: LPS Assay for Interleukin-1 alpha (IL1a) Biomarker Activity (AID 2283080); conditions: primary human HUVEC with PBMC; actives raise or lower the signal
Procedure, shortened: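 Primary human HUVEC and PBMC co-culture stimulated with LPS is dosed and harvested at 24 h. Both increases and decreases in ELISA-measured IL-1a are scored relative to DMSO.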

[11] = read-out: Monocyte Chemoattractant Protein-1 (MCP1), CCL2 (gene 6347); experiment: BSK_LPS_MCP1: BioMAP Diversity Plus: LPS Assay for Monocyte Chemoattractant Protein-1 (MCP1) Biomarker Activity (AID 2283081); conditions: primary human HUVEC with PBMC; actives raise or lower the signal
Procedure, shortened: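 Values derive from bidirectional fitting against DMSO of ELISA-measured MCP-1 in a human primary endothelial and mononuclear cell co-culture, 24 h after chemical addition under LPS activation.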

[12] = BSK_LPS_PGE2: BioMAP Diversity Plus: LPS Assay for Prostaglandin E2 (PGE2) Biomarker Activity (AID 2283082); conditions: primary human HUVEC with PBMC; actives raise or lower the signal
Procedure, shortened: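 HUVEC plus human PBMC co-culture stimulated with LPS; secreted PGE2 quantified by ELISA 24 h after chemical dosing. Activity fitted bidirectionally against DMSO baseline; parallel SRB staining (0.1% SRB after 10% TCA fixation, 560 nm) flags overt cytotoxicity.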

[13] = read-out: Macrophage colony-stimulating factor (MCSF), CSF1 (gene 1435); experiment: BSK_LPS_MCSF: BioMAP Diversity Plus: LPS Assay for Macrophage colony-stimulating factor (MCSF) Biomarker Activity (AID 2283083); conditions: primary human HUVEC with PBMC; actives raise or lower the signal
Procedure, shortened: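 Bidirectional fit versus DMSO of ELISA-measured M-CSF in co-cultured human umbilical vein endothelial cells and PBMC, sampled 24 h after dosing.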

[14] = read-out: Tissue Factor, F3 (gene 2152); experiment: BSK_LPS_TissueFactor: BioMAP Diversity Plus: LPS Assay for Tissue Factor Biomarker Activity (AID 2283084); conditions: primary human HUVEC with PBMC; actives raise or lower the signal
Procedure, shortened: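 Read-out: CD142 ELISA, 24 h. System: LPS-driven human endothelial/PBMC co-culture. Analysis: up- or down-signal fitted against DMSO.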

[15] = read-out: Tumor necrosis factor (Homo sapiens) (UniProt P01375); experiment: BSK_LPS_TNFa: BioMAP Diversity Plus: LPS Assay for Tumour Necrosis Factor alpha (TNFa) Biomarker Activity (AID 2283085); conditions: primary human HUVEC with PBMC; actives raise or lower the signal
Procedure, shortened: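 Human umbilical vein endothelial cells co-cultured with PBMC and stimulated with LPS. TNFa was measured by ELISA 24 h after chemical dosing, fitted bidirectionally relative to DMSO.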

[16] = read-out: Vascular cell adhesion molecule 1 (VCAM1), VCAM1 (gene 7412); experiment: BSK_LPS_VCAM1: BioMAP Diversity Plus: LPS Assay for Vascular cell adhesion molecule 1 (VCAM1) Biomarker Activity (AID 2283086); conditions: primary human HUVEC with PBMC; actives raise or lower the signal
Procedure, shortened: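 Human umbilical vein endothelial cells co-cultured with PBMC and stimulated with LPS; VCAM-1 measured by ELISA 24 h after dosing. Bidirectional curve fitting against DMSO baseline; cytotoxicity tracked in parallel by SRB total-protein staining.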

CD38, CD38 (gene 952) = experiment: BSK_SAg_CD38: BioMAP Diversity Plus: SAg Assay for CD38 Biomarker Activity (AID 2283087); conditions: primary human HUVEC with PBMC; actives raise or lower the signal
Procedure, shortened: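 Human HUVEC plus PBMC co-culture stimulated with superantigen; CD38 measured by ELISA 24 h after chemical dosing. Fluorescence read-out, bidirectional fit against DMSO; cytotoxicity tracked in parallel by SRB and Alamar Blue.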

CD40, CD40 (gene 958) [17] = experiment: BSK_SAg_CD40: BioMAP Diversity Plus: SAg Assay for CD40 Biomarker Activity (AID 2283088); conditions: primary human HUVEC with PBMC; actives raise or lower the signal
Procedure, shortened: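 Endpoint derived by fitting increases or decreases versus DMSO controls. CD40 is detected by fluorescence ELISA in a human vascular co-culture of endothelium and PBMC at 24 h.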

CD69, CD69 (gene 969) = experiment: BSK_SAg_CD69: BioMAP Diversity Plus: SAg Assay for CD69 Biomarker Activity (AID 2283089); conditions: primary human HUVEC with PBMC; actives raise or lower the signal
Procedure, shortened: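 Values derive from bidirectional fitting relative to DMSO vehicle. Cells: umbilical vein endothelium plus peripheral blood mononuclear cells, treated 24 h before fluorescent ELISA for CD69.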

[18] = read-out: TIMP metallopeptidase inhibitor 2 (TIMP2), TIMP2 (gene 7077); experiment: BSK_KF3CT_TIMP2: BioMAP Diversity Plus: KF3CT Assay for TIMP metallopeptidase inhibitor 2 (TIMP2) Biomarker Activity (AID 2283071); conditions: primary human keratinocytes with fibroblasts; actives raise or lower the signal
Procedure, shortened: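 Co-culture of human primary keratinocytes and foreskin fibroblasts, measured 24 h after chemical dosing. TIMP-2 quantified by ELISA and fitted in both directions relative to DMSO. Cytotoxicity checked in parallel cultures by SRB total-protein staining.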

Measured: AC50

Tumor necrosis factor (Homo sapiens), sequence (P01375 whole entry, looked up): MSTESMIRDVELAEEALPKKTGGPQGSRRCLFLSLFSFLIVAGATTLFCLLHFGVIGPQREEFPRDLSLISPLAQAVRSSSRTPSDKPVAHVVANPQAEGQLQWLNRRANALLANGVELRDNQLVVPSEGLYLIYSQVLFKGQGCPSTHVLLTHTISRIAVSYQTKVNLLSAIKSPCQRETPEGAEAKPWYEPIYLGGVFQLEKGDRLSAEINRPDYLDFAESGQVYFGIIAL
E-selectin (Homo sapiens), sequence (P16581 whole entry, looked up): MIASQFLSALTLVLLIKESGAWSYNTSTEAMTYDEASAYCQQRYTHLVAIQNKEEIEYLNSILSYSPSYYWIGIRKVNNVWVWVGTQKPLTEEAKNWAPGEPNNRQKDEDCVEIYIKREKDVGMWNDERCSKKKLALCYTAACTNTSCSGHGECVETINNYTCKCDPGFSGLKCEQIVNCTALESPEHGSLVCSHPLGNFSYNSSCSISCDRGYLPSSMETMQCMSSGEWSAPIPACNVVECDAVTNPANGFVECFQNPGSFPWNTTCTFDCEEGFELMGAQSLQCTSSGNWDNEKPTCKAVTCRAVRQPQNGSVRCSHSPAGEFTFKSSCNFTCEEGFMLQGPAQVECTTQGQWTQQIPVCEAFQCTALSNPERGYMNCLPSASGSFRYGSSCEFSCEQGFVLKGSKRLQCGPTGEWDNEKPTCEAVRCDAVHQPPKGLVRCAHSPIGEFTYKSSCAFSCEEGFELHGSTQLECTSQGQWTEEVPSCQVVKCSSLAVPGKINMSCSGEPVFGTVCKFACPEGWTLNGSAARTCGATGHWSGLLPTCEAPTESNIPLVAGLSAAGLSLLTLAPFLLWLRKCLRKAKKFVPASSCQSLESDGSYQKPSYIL

NNC(=O)c1ccncc1
not listed: [18]
inactive: all other assays above

O=C(Cl)C(F)(F)C(F)(F)C(F)(F)C(=O)Cl
not listed: [2] | [10] | [11]
inactive: all other assays above

CCCCC(CC)C(=O)OCCOCCOCCOC(=O)C(CC)CCCC (centres undefined)
active: [8] 15.7 µM
not listed: [18]
inactive: all other assays above

NC(=O)NN=Cc1ccc([N+](=O)[O-])o1
active: [16] 12.4 µM
not listed: [10] | [11]
inactive: all other assays above

Cn1cc[nH]c1=S
not listed: [18]
inactive: all other assays above

COCc1nnc(-c2ccc[n+]([O-])c2)n1-c1c(Cl)c(Cl)cc2[nH]c(=O)c(=O)[nH]c12
not listed: [18]
inactive: all other assays above

CCc1cccc(CC)c1N
not listed: [10] | [11]
inactive: all other assays above
